Here are results for 61 molecules from PubChem BioAssay AID463195 (Sanford-Burnham Center for Chemical Genomics, 2010).

The campaign covered roughly 330,000 compounds. About 4,600 (1.4%) were called active.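 The calls were made as follows: active = inhibition of 40% or more at the single tested concentration; inactive = the rest.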 What follows is part of a selection rich in actives, with near analogues and random picks from the rest.

A short description of the assay: growth inhibitors of isogenic TIM10 control yeast, primary screen, counter-screen for tim10-1 yeast inhibitor project, luminescence, uHTS (AID 463195).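 Also: wild-type TIM10 isogenic control strain grown at permissive 25 °C; 0% = DMSO yeast wells and 100% = minimal medium wells without yeast.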 As to conditions: S. cerevisiae TIM10 strain growth, BacTiter-Glo luminescence, 24 h; at 10 µM; active compounds read high. For orientation: A counterscreen serves to expose hits that act by an unwanted route or on another target.
As to `O=C(Nc1ccc([N+](=O)[O-])cc1)C1CC12CCC2` (stereo unspecified), the inhibition was 14.3% (inactive). For the molecule `N/C(Cc1ccc([N+](=O)[O-])cc1)=N\OC(=O)C1CCCCC1`, the inhibition is 56% (active). The value for `O=C(COC(=O)C1CCCO1)Nc1nc(-c2ccc(F)cc2)cs1` (stereo unspecified) was 2.65% (inactive); that for `CC(=O)Nc1ccccc1OC(=O)N1CCOCC1` was -16.6% (inactive). Take `CC(=O)Nc1ccc(S(=O)(=O)NCC(=O)OCc2cc(=O)oc3ccc4ccccc4c23)cc1`: the inhibition is 6.88% (inactive). The result for `Cc1cc(C(C)(C)C)cc(C)c1N` reads -4.47% (inactive). As for `S=c1[nH]nc2c3c4c(sc3ncn12)CCCC4`, the inhibition is 29.6% (inactive). As for `O=C(CSc1nc(O)c(Cc2ccccc2)c(=O)[nH]1)Nc1nc2c(s1)CCCC2`, the inhibition is -0.307% (inactive). As to `Cc1ccc(CN(N=Nc2nonc2N)c2nonc2N)c(C)c1`, the inhibition is 36.7% (inactive). The value for `CC(C)(C)OC(=O)C[C@@H]1C/C=C\C[C@@H](CC(=O)NCCO)C(=O)N[C@H](Cc2c[nH]c3ccccc23)COC1=O` was -3.29% (inactive); that for `COCCN1C(=O)c2oc3c(C)cc(C)cc3c(=O)c2C1c1cccc(O)c1` (stereo unspecified) was -2.19% (inactive); that for `O=C(O)c1cccc2c1C(=O)N(C1CCCCC1)C2` was 17.6% (inactive). In the case of `C[C@@H](NC(=O)OC(C)(C)C)c1nnc(S(=O)(=O)Cc2ccccc2)o1`, the inhibition was 40.3% (active). Turning to `O=C1OCCN1C(=O)[C@H]1[C@H](c2ccc(F)cc2)C(c2ccccc2)=NN1c1ccc(Br)cc1`, the inhibition is 16.8% (inactive). Regarding `COc1ccc(CNC(=O)CCn2cccc2)cc1`, the inhibition was -5.68% (inactive). As for `CCN1/C(=C\c2ccc3ccccc3[n+]2CC)Sc2cc(C)ccc21`, the inhibition is 78.3% (active).

Consider `CCCN(CCC)C(=S)Nc1cc(C(=O)OC)ccc1C(=O)OC`, for which the inhibition is -3.94% (inactive). `O=C(OCC(=O)c1c[nH]c2ccccc12)c1cccc(O)c1`: the inhibition was 5.38% (inactive). Regarding `CC1CC2=C(CC1/C=N/NC(N)=S)C(C)(C)CCC2` (stereo unspecified), the inhibition was 13.8% (inactive). Take `N#Cc1ccc(C(=O)Nc2nc(-c3cccs3)c(C(=O)C(F)(F)F)s2)cc1`: the inhibition is 9.92% (inactive).

Turning to `CC1CCCC(C)N1C(=O)CN1CCN(c2nc(-c3ccc(F)cc3)cs2)CC1` (stereo unspecified), the inhibition is 44.9% (active). With `CN(C)C(=O)COC(=O)c1cccc(S(=O)(=O)N2CC3(C)CC2CC(C)(C)C3)c1` (stereo unspecified), the inhibition is 5.89% (inactive).

As for `COC(=O)Cc1ccc(NC(=S)NCc2ccc(Cl)cc2)cc1`, the inhibition is 28% (inactive). Regarding `COCCCNC(=O)/C(C#N)=C/c1c(N2CCCCCC2)nc2ccccn2c1=O`, the inhibition is -2.43% (inactive).

With `CN(/N=C/c1ccccc1)C(=S)c1ccccc1`, the inhibition was -6.07% (inactive).

As for `Cc1ccccc1OCC(=O)Nc1ccc(S(=O)(=O)N2CCOCC2)cc1`, the inhibition is 18.7% (inactive).

As for `C=C(C)COc1ccc(-c2ncncc2-c2ccc(OC)cc2)c(O)c1`, the inhibition is 17.4% (inactive). Consider `O=C(Oc1ccc(C(=S)N2CCOCC2)cc1)c1ccc(F)cc1`, for which the inhibition is 7.76% (inactive). For `CN(CC(=O)Nc1ccccc1C(F)(F)F)C(=O)Cc1ccccc1F`, the inhibition was 12.1% (inactive). On to `O=C(CC(O)(C(F)(F)F)C(F)(F)F)Nc1ccc(Cl)c(Cl)c1`, for which the inhibition was 88.8% (active). With `COc1ccc(S(=O)(=O)Nc2cc(C)on2)cc1NC(C)=O`, the inhibition is 12% (inactive). Take `CCN(CC)CC(=O)c1c[nH]c2ccc(OC)cc12`: the inhibition is -7.94% (inactive). Turning to `Cn1c(SCc2ccc(F)cc2)nnc1-c1ccncc1`, the inhibition is -15.7% (inactive). On to `CCOc1ccc(C(CC(=O)O)n2cnnn2)cc1OC` (stereo unspecified), for which the inhibition is -1.38% (inactive). Consider `CCOC(=O)c1ccc2[nH]c3c(c2c1)CCCC3NC=O` (stereo unspecified), for which the inhibition is 16.6% (inactive). For the molecule `Cc1cc(C)c([N+](=O)[O-])cc1-c1ccc(/C=N/NC(=O)c2nonc2N)o1`, the inhibition is -9.15% (inactive). For `O=C(Oc1c(-c2ccco2)oc2ccccc2c1=O)c1cccnc1`, the inhibition was 63.5% (active). `CC(=O)Oc1ccc(N(C(C)=O)S(=O)(=O)c2ccc3ccccc3c2)cc1Br`: the inhibition is 48.2% (active). For the molecule `O=C(COc1ccccc1)Nc1nonc1NC(=O)COc1ccccc1`, the inhibition is 7.03% (inactive). The value for `CCN(CC(=O)Nc1ccc(OC)cc1)C(=O)CSCc1ccc(C)cc1` was -9.01% (inactive); that for `CCCCN(CC)CCCNC(=O)c1ccc(CSc2nc3ccncc3[nH]2)cc1` was -7.87% (inactive); that for `O=C1N[C@H](Cc2c[nH]c3ccccc23)COC(=O)[C@H](Cc2ccc(F)cc2)C/C=C\C[C@H]1CC(=O)N(CCO)Cc1ccccc1` was -8.49% (inactive). Turning to `CCc1cc2cc(OC)ccc2nc1SCC(=O)Nc1cc(OC)c(OC)cc1C(=O)O`, the inhibition is 11.1% (inactive).

Turning to `O=C(CCN1CCc2ccccc2C(O)(c2ccccc2)C1)c1ccc2c(c1)OCCO2` (stereo unspecified), the inhibition is 47.8% (active). The value for `O=S(=O)(c1ccccc1)N(Cc1cccc(F)c1)c1ccccc1` was 3.1% (inactive).

In the case of `CN1C(=O)/C(=C\c2cc(Br)cs2)c2ccccc21`, the inhibition is 30.2% (inactive). With `O=[N+]([O-])c1ccc2nc(-c3ccccn3)[nH]c2c1`, the inhibition was 13.4% (inactive).

`O=C1NC(Nc2nc3ccccc3s2)(C(F)(F)F)C(=O)N1C1CCCCC1` (stereo unspecified): the inhibition is 52.6% (active). `CC(=NCc1ccco1)c1c(C(F)(F)F)[nH]n(-c2nc3ccccc3s2)c1=O`: the inhibition was 50.6% (active). For the molecule `COc1cccc(NC(=O)COC(=O)CCOc2ccccc2OC)c1`, the inhibition was 30% (inactive). On to `CC(=O)Nc1ccc(CC#N)cc1`, for which the inhibition is 12.5% (inactive). Turning to `COc1ccc(/C(N)=N/OC(=O)Oc2ccccc2)cc1`, the inhibition was 2.38% (inactive). Take `COc1ccc(CN2C(CC(=O)Nc3cccnc3)c3ccc(C(F)(F)F)cc3S2(=O)=O)cc1` (stereo unspecified): the inhibition was -7.66% (inactive). The value for `CSC1=NCCN1C(=O)Cc1cccc2ccccc12` was 4.36% (inactive).

As to `COc1ccc(Nc2ccc([N+](=O)[O-])cn2)cn1`, the inhibition was 1.7% (inactive). Regarding `Cc1cc(C)nc(S/C=C/C(=O)c2ccccc2)n1`, the inhibition was 49% (active). As to `O=C(CNC(=O)c1cccs1)N/N=C/c1cccc(Br)c1`, the inhibition is 18.4% (inactive).

With `COc1ccc(Cl)cc1NC(=O)CN(C)CC(=O)Nc1ccc2c(c1)OCO2`, the inhibition is -6.17% (inactive). The result for `CSC(=S)N/N=C/c1c[nH]c2ccccc12` reads 43.5% (active); that for `CC(C)c1ccc(NC(=O)COC(=O)c2ccc(CN3CCCC3=O)cc2)cc1`, 1.1% (inactive). Consider `FC(F)(F)c1cnc(Oc2ccccc2-c2nnc(-c3ccc(Cl)cc3)o2)c(Cl)c1`, for which the inhibition is 92.4% (active).

A word on the inhibition: it is the relative decrease from the control value, in per cent.
